About 14,000 (4.5%) of roughly 310,000 compounds showed an effect of 50% or more. The effect is printed as a negative number. What follows is part of a selection rich in strong results, with near analogues and random picks from the rest.
Target: human ether-à-go-go-related gene (hERG) potassium channel (human, UniProt Q12809)
Test: primary screen, population patch clamp on CHO cells stably expressing hERG; higher = less effect of the substance
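Further: peak tail current of the secondary pulse compared with the same well before compound.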

human ether-à-go-go-related gene (hERG) potassium channel, sequence (Q12809 whole entry, looked up): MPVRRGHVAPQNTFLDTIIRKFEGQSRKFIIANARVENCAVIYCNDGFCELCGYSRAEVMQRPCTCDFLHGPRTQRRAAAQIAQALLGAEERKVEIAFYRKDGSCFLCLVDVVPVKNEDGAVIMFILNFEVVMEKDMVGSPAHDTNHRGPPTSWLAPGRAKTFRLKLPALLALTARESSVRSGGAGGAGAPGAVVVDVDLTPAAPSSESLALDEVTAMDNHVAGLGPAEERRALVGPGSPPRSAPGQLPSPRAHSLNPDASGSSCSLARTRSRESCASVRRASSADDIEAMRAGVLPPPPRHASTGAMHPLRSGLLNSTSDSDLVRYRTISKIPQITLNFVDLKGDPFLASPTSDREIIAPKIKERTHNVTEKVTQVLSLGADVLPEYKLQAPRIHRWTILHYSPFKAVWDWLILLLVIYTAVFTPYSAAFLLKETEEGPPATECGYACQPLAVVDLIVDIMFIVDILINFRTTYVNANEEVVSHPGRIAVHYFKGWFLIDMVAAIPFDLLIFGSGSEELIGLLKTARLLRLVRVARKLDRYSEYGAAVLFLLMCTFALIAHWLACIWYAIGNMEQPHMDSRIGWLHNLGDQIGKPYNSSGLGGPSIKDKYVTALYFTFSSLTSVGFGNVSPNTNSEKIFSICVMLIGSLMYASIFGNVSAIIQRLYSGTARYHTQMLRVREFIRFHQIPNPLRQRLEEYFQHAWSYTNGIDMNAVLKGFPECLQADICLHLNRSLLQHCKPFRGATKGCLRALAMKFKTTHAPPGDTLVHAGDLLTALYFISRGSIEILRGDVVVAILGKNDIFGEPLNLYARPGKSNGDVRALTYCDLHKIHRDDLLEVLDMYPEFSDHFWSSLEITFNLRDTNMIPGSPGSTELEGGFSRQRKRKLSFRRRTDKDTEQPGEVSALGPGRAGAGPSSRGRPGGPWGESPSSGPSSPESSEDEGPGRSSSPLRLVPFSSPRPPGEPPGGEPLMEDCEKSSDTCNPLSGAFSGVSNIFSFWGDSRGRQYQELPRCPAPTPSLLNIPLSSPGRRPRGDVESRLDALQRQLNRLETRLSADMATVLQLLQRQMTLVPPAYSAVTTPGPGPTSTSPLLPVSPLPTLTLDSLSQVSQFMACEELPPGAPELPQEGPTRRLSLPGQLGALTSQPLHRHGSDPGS

SMILES | hERG current change (%, negative = inhibition) at 10uM [%]
CN(C)CCCNc1cc(-c2ccccc2)nc2cc(-c3cccc(F)c3)nn12 | -15.9
CCc1ccccc1NC1c2ccccc2C(=O)N1c1cc(C)ccn1 (stereo not shown) | -1.18
C/C(=N\NC(=O)c1ccc(NS(=O)(=O)c2cccs2)cc1)c1ccc(O)cc1O | -0.956
COc1cc(/C=C/C(=O)OCC(=O)NCc2ccco2)ccc1O | 3.65
Cc1ccc(C2CC(=O)N(c3ccc(F)cc3)C3=C2C(=O)CCC3)cc1 (stereo not shown) | 0.885
COc1ccc2c(c1)CC/C(=C/c1ccncc1)C2=O | -55.2
CC1CCN(C(=S)Nc2ccc(F)cc2)CC1 | 3.1
O=C(CSc1ccccc1)N[C@@H](Cc1ccccc1)C(=O)O | 13.7
O=C1NC(c2ccc(-c3ccccc3[N+](=O)[O-])o2)C(C(=O)c2ccc(Cl)cc2)C(O)(C(F)(F)F)N1 (stereo not shown) | 2.13
CC(/C=N/NC(=O)c1ccc(Br)cc1)=C\c1ccccc1 | -3.38
COCCNC(=O)CCc1c(C)nc2c(c(C)nn2-c2ccc(C)cc2)c1C | -17.6
CCOC(NC(=O)c1ccccc1)C(NC(=O)c1ccccc1)OCC (stereo not shown) | -0.069
C/C(=N/NC(=O)CN1CCN(S(=O)(=O)c2ccc(C)cc2)CC1)c1cccc(O)c1 | -15
CCN1CCCC1CNC(=O)CSc1cc(=O)n(C)c2cc(Cl)ccc12 (stereo not shown) | -32.7
COc1ccc(NC(=O)CN2C3CCC2CC(O)(c2cccnc2)C3)cc1OC (stereo not shown) | 0.385
CCOC(=O)C1CCN(C(=O)COc2cc(C)c(Br)c(C)c2)CC1 | -43.2
COc1ccc(NC(=O)c2cccc(S(=O)(=O)N3CCCC3)c2)cc1OC | -4.78
CC(=O)c1cc(CN2CCC(n3nccc3NC(=O)c3ccccc3C)CC2)cs1 | -57.8
O=c1[nH]c2ccccc2n2c(C(F)(F)F)nnc12 | 14
CC(OCC(O)CN(C)Cc1nc2ccccc2c(=O)[nH]1)c1ccc(Cl)cc1 (stereo not shown) | -34
Cc1nc(NCCN)c(C#N)c2c1COC(C)(C)C2 | 16

SMILES | hERG current change (%, negative = inhibition) at 10uM [%]
CCOc1ccccc1C(=O)Nc1cc(C)ccc1NC(=O)c1ccco1 | -75.3
Cc1ccc(Nc2nc(COC(=O)C3CC3)cs2)cc1 | -13.1
CCOC(=O)c1sc(=N)n(-c2ccc(OC)cc2)c1C | -4.06
O=S(=O)(Nc1ccc(F)cc1)N1CCCCCC1 | -15.6
O=C(CSc1nncn1-c1ccccn1)Nc1ccccc1Cl | 4.16
COc1ccc2occ(C(=O)c3ccc(N=C(C)N(C)C)cc3)c2c1 | -58.8
OCCC1CN(Cc2cccc(F)c2F)CCN1CCc1ccccc1 (stereo not shown) | -55.3
Cc1nnsc1C(=O)N1CCCC(N2CCN(c3cccc(C(F)(F)F)c3)CC2)C1 (stereo not shown) | -26.8
O=C(Nc1ccc(Cl)cc1)c1ccc(CN2CCc3ccccc3C2)cc1 | 13.7
Nc1c(C(=O)NCCN2CCOCC2)c2nc3ccccc3nc2n1Cc1ccccc1 | 1.38
CC(C)(C)c1cc(C(F)(F)F)c(C#N)c(=O)[nH]1 | 25
Cc1cc(F)ccc1S(=O)(=O)N1CCCOC1CNC(=O)C(=O)NCc1ccc2c(c1)OCO2 (stereo not shown) | -26.9
c1ccc(CN2CCCC3(CCCN(Cc4nc(COc5ccccc5)no4)C3)C2)cc1 (stereo not shown) | -69.3
CCCCC(CCC(=O)Nc1ccccc1C(=O)OCC)C(=O)O (stereo not shown) | -3.09
O=C(CN1CCN(c2ccc(F)cc2)CC1)N(C1CCCC1)C1CCS(=O)(=O)C1 (stereo not shown) | -40.4
Cl.O=C(COc1ccc(Br)cc1CNCCc1ccccc1)NCc1ccccc1 | -61.1
CCOc1ccccc1C(C(=O)NCCOC)N(CCOC)C(=O)Cn1nnc2ccccc21 (stereo not shown) | 18.5
O=C(c1cc(COc2ccc(F)cc2F)on1)N1CCN(C2CCCC2)C(=O)C1 | -25.8
CCn1c(=O)cc(SCC(=O)NCCC2=CCCCC2)c2ccccc21 | -6.46
CCCCOc1ccccc1P(=O)(O)CP(=O)(c1ccccc1)c1ccccc1 | -3.64
CCN(CC)C(=O)c1ccc(NC(=O)c2cccc(C(F)(F)F)c2)cc1 | 4.47

SMILES | hERG current change (%, negative = inhibition) at 10uM [%]
CC(C)CN1C(=O)C(=O)N(CC(=O)c2ccc[nH]2)C1=O | 1.48
Cc1nn(Cc2ccccc2Cl)c2sc(C(=O)NC(C)(C)C)cc12 | 10.7
C/C(CCc1ccc2c(c1)OCO2)=N\NC(=S)NC(C)C | -59.4
COCC(C)n1c(COc2ccccc2F)nnc1SCC(=O)c1c(N)n(C)c(=O)n(C)c1=O (stereo not shown) | 16.4
O=C(CNC1CCCC1)Nc1ccc(S(=O)(=O)N2CCCCC2)cc1 | -0.797
Cc1ccc(C(=O)N2CCN=C2SCc2ccc([N+](=O)[O-])cc2)cc1 | -70.5
O=C(Nc1ccc(-n2cnnn2)cc1)C1CCC1 | 11.3
Cc1ccc(S(=O)(=O)Nc2ccc(-n3c(C)nc4ccccc4c3=O)cc2)cc1 | -49.4
CCOC(=O)C1CCCN(c2c(N3CCN(C)CC3)c(=O)c2=O)C1 (stereo not shown) | 8.41
Cc1ccc(Nc2c3c(nc4ccccc24)CCC3)cc1.Cl | -78.8
CCCCSc1nnc(-c2ccc(C)cc2)n1C | -33.7
CCOC(=O)C1(Cc2ccccc2)CCN(Cc2cccc3c2OCO3)CC1 | -36.7
COc1ccc(NC(=O)CN2C(=O)NC(c3ccccc3)(c3ccccc3)C2=O)cc1 | -55
Cc1sc2ncnc(N3CCC(C(=O)Nc4cc(Cl)ccc4Cl)CC3)c2c1C | 4.42
CC(C)(C)C(=O)Nc1ccccc1N1CCN(C(=O)c2ccc(Cl)cc2)CC1 | -48.2
Cc1cc(NCCc2ccccc2F)n2ncnc2n1 | -1.21
CC1CCN(S(=O)(=O)c2ccc3c4c2CC(=O)N4CC(C)S3)CC1 (stereo not shown) | 7.22
COc1cc2c(cc1OC)CN(C(=O)CNC(=O)c1ccc(OC(F)F)cc1)CC2 | -52.5
CC12CCC(C(=O)Nc3nc4ccccc4s3)(OC1=O)C2(C)C (stereo not shown) | 2.26
O=C1CN(O)C=C2N=c3ccccc3=C2N1c1ccc([N+](=O)[O-])cc1 | -26.6
COc1cc(S(=O)(=O)N(Cc2cccnc2)Cc2ccco2)ccc1-n1cnnn1 | -52.3

SMILES | hERG current change (%, negative = inhibition) at 10uM [%]
Cc1nc([N+](=O)[O-])c(SCC(O)CCl)n1Cc1ccc(Cl)cc1 (stereo not shown) | -59.9
Cc1c(O)ccc2cc(S(=O)(=O)c3ccccc3)c(=O)oc12 | 13.8
CCOc1ncccc1C(=O)N1CCN(c2cc(Cl)ccc2C)CC1 | -4.75
NC(=O)C(c1ccc(Sc2ccccc2)nn1)c1ccc(Cl)cc1Cl (stereo not shown) | -43.9
Cc1sc2nc(C3CC3)nc(N3CCN(S(=O)(=O)c4ccc(F)cc4)CC3)c2c1C | -0.18
COc1ccc(NS(=O)(=O)c2cccc(C(=O)N3CCC3)c2)cc1 | 10.5
O=C(CN1CCCC1)Nc1cc(C(F)(F)F)cc(C(F)(F)F)c1 | -17.9
COc1ccc(OCC(=O)N2CCN(C(=O)COc3ccc(Br)cc3)CC2)cc1 | -71.9
N#Cc1ccc(COC(=O)c2cnc(Cl)c(Cl)c2)cc1 | 8.12
CCCOc1ccc(N2C(=O)CC(NCc3ccncc3)C2=O)cc1 (stereo not shown) | -11.6
COc1ccc([N+](=O)[O-])cc1NC(=O)COC(=O)/C=C/c1ccco1 | 1.54
COC(=O)C1=C(N)Oc2c(oc(CO)cc2=O)C1c1ccc(F)cc1 (stereo not shown) | -7.85
COc1ccc(CCN2C(=O)C3C4CC(C5C(C(=O)NN)=NOC45)C3C2=O)cc1OC (stereo not shown) | 7.3
O=C(CN1CCN(Cc2ccccc2)CC1)N/N=C/C=C/c1ccco1 | -47.2
COc1ccc(C)cc1NC(=S)N1CC(C)OC(C)C1 (stereo not shown) | -11.5
O=C(NC(=S)Nc1ccc(S(=O)(=O)N2CCCC2)cc1)C1CC1 | -29.8
COc1ccc(C2(c3ccc(OC)cc3)NC(=O)N(CC(=O)Nc3ccccc3)C2=O)cc1 | 28.6
Cc1cc(C)cc(NC(=O)CN2CCCN(S(=O)(=O)c3ccc(Br)s3)CC2)c1 | -6.01
Cc1c2cnn(CC(=O)N3CCC4(CC3)OCCO4)c(=O)c2c(C)n1Cc1ccccc1F | 6.7

Source: paper PMC4336329 (PLoS ONE, 2015)
